High-throughput results from PubChem.
ID4 binder: binds human ID4 protein on microarray | P47928 | small molecule microarray, Flag-ID4 binding, fluorescence F/B | calls only | hit rate 1.2% among 31,000 | AID 624137; call rule not given here;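 note: a binder raises fluorescence above local background on the spot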
Target sequence (P47928 whole entry, looked up): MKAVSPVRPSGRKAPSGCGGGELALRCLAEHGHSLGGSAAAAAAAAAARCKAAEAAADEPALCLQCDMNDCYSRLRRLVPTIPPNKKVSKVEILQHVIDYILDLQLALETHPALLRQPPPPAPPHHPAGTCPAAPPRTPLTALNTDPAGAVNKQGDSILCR
p53 PUMA act: re-activators of the mutant p53 pathway. hit rate 1.5% among 28,000. activation, % at 9.98 µM. AID 624151. SW480 PUMA-promoter luciferase, p53 mutant reactivation; in the data active = activation above about 52%
* marks the source's active call; other numbers are inactive results; i = inactive; / = no result shown; + = active, no number. An excerpt weighted towards active compounds, which were near 2.3% of everything screened.

SMILES	ID4 binder	p53 PUMA act
CNC[C@H]1Oc2ccc(NC(=O)Cc3cn(C)c4ccccc34)cc2CC(=O)N([C@@H](C)CO)C[C@H]1C	+	-9.3
CC(=O)c1cccc(NC(=O)NCc2cccnc2)c1	i	-14.7
CNC[C@@H]1Oc2c(NC(=O)Nc3ccc4c(c3)OCO4)cccc2C(=O)N([C@@H](C)CO)C[C@H]1C	/	10.4
Cc1nc2cc(NC(=O)NCc3ccco3)ccc2o1	i	58.2*
COC(=O)c1c(NC(=O)CN2C(=O)c3ccccc3C2=O)sc(C)c1-c1ccccc1	i	0.0
NCCCCCCNC(=O)[C@@H]1C[C@@H]2C(=O)NCC(=O)N2[C@@H]1c1ccc(O)cc1	+	/
CCCc1cc(=O)[nH]c(Nc2nc(C)c3ccc(OC)cc3n2)n1	i	32.8
O=C(NC(Cc1ccc(O)cc1)C(=O)O)c1ccccc1 (stereo unspecified)	+	43.5
CC1(O)CC(=O)c2c(ccc3c2C(=O)c2cccc(O)c2C3=O)C1 (stereo unspecified)	i	-17.9
OC(COc1ccccc1Cl)Cn1nnc2ccccc21 (stereo unspecified)	i	65.8*
N#Cc1c(-c2ccccc2)nc(SCC(=O)Nc2ccc(Oc3ccccc3)cc2)[nH]c1=O	i	12.5
COCCOC(=O)N1C(=O)[C@@]2(c3cc(C#CC4(O)CCCCCC4)ccc31)[C@H](c1ccc(O)cc1)N1[C@H](c3ccccc3)[C@H](c3ccccc3)OC(=O)[C@H]1[C@@H]2C(N)=O	i	/
Cc1ccc(C)c(OCCCCSc2ncccn2)c1Cl	i	38.9
O=C(COc1ccccc1[N+](=O)[O-])Nc1ccc2oc(-c3cccc(Br)c3)nc2c1	i	1.9
Cc1nn(Cc2cccc(C(=O)Nc3ccc(S(=O)(=O)N4CCCCC4)cc3)c2)c(C)c1Cl	i	-15.4
Cn1c(SCC(=O)Nc2ccccc2[N+](=O)[O-])nc2ccccc2c1=O	i	-12.7
CN1N=C(c2coc3ccccc23)CC1(O)C(F)(F)F (stereo unspecified)	i	72.6*
Cc1ccc(NC(=O)CSc2nnc(-c3ccncc3)n2C)c(Br)c1	i	1.1
C[C@@H]1CN([C@@H](C)CO)C(=O)c2cc(NC(=O)NC3CCCCC3)ccc2O[C@@H]1CN(C)S(=O)(=O)c1ccc(Cl)cc1	i	-0.5
Cc1ccc(S(=O)(=O)NC(C)C(=O)Nc2c(C)cc(C)cc2C)cc1 (stereo unspecified)	i	-13.8
Cc1ccc(NC(=O)C(C)n2cc([N+](=O)[O-])cn2)cc1C (stereo unspecified)	i	13.0
C[C@H](CO)N1C[C@H](C)[C@H](CN(C)S(C)(=O)=O)Oc2c(NC(=O)Nc3ccc4c(c3)OCO4)cccc2C1=O	/	7.2
C[C@H](CO)N1C[C@H](C)[C@@H](CN(C)C(=O)Nc2ccc(C(F)(F)F)cc2)Oc2c(NC(=O)Nc3cccc4ccccc34)cccc2C1=O	i	6.9
O=C(NCCNC(=O)c1ccco1)c1ccco1	i	0.9
COC(=O)c1ccccc1NC(=O)c1ccc(COc2ccccc2)o1	i	102.6*
SMILES	ID4 binder	p53 PUMA act
O=C(COc1ccc(Br)cc1Cl)Nc1ccccc1[N+](=O)[O-]	i	39.3
Cc1ccc(-c2ccc(CCC(=O)O)n2-c2ccc(N(C)C)cc2)cc1	i	8.8
CC1(C)C=Cc2cc3ccc(=O)oc3cc2O1	/	58.4*
C[C@@H]1CN([C@@H](C)CO)C(=O)c2cccc(NC(=O)Nc3ccc4c(c3)OCO4)c2O[C@H]1CN(C)C	i	74.2*
CCC(=O)N(C)C[C@H]1Oc2ncc(-c3ccccc3C)cc2C(=O)N([C@@H](C)CO)C[C@H]1C	i	/
O=C(NCc1ccco1)c1cccc(S(=O)(=O)N2CCCCCC2)c1	i	2.1
COC(=O)c1ccccc1NC(=O)CSc1ncnc2sc3c(c12)CCC(C)C3 (stereo unspecified)	i	5.7
C=CCN1C(=O)[C@@]2(O[C@@H](CCn3cc([C@H](O)c4ccccc4)nn3)[C@H]([Si](C)(C)c3ccc(OC)cc3)[C@H]2C)c2cc(N3C(=O)c4cccc5cccc3c45)ccc21	i	/
Cc1cccc(OCC(=O)Nc2ccccc2CO)c1C	i	69.0*
N#Cc1ccc(Oc2ccc(C(=O)OCc3cccc(C(=O)c4ccccc4)c3)cc2)cc1C#N	i	8.1
C[C@@H]1CN([C@@H](C)CO)C(=O)c2cc(NS(=O)(=O)c3ccc(Cl)cc3)ccc2O[C@@H]1CN(C)C(=O)NC1CCCCC1	i	2.9
CCOC(=O)c1c(NC(=O)c2nc3nc(C)cc(C(F)F)n3n2)sc(C)c1C	i	1.7
COc1ccc(CN(C)C[C@@H]2Oc3ccc(NC(=O)Cc4cn(C)c5ccccc45)cc3C(=O)N([C@H](C)CO)C[C@@H]2C)cc1	i	-7.4
Cc1ccc(-c2nnc(SCC(=O)Nc3ccccc3F)n2C)cc1	i	60.1*
NCCCCCNC(=O)[C@@H]1C[C@@H]2C(=O)NCC(=O)N2[C@@H]1c1cccc(OCCO)c1	+	/
Cn1ccc2cc(NC(=O)Nc3cccnc3)ccc21	+	79.8*
O=C(NC1CCCCC1)c1c(NC(=O)c2cc(-c3cccnc3)nc3ccccc23)sc2c1CCC2	i	-9.9
O=C(Cn1cnc2ccccc2c1=O)Nc1ccccc1[N+](=O)[O-]	i	3.7
C[C@@H]1CN([C@@H](C)CO)C(=O)c2cc(NC(=O)Nc3ccc4c(c3)OCO4)ccc2O[C@H]1CN(C)Cc1ccncc1	+	-2.0
O=C(CSc1nnc(-c2ccccc2Cl)o1)c1cc2ccccc2oc1=O	i	10.3
COc1cc2oc(-c3ccccc3)cc(=O)c2c(OC)c1OC	i	15.5
COc1ccc2c(C)nc(Nc3nc(C)cc(=O)[nH]3)nc2c1	i	72.7*
CC(C)CC#Cc1cnc2c(c1)C(=O)N([C@H](C)CO)C[C@@H](C)[C@@H](CN(C)C(=O)Cc1cccnc1)O2	/	0.5
O=C(Cn1cnc2ccccc2c1=O)Nc1ccc(Cl)c(Cl)c1	i	1.3
COc1cccc(-c2cnc3c(c2)C(=O)N([C@H](C)CO)C[C@@H](C)[C@@H](CN(C)CC2CC2)O3)c1	i	/
SMILES	ID4 binder	p53 PUMA act
C[C@@H]1CN([C@H](C)CO)C(=O)c2cc(NC(=O)Cc3cn(C)c4ccccc34)ccc2O[C@H]1CN(C)C(=O)Nc1ccccc1	i	-12.1
O=C(NCc1ccco1)c1cccc(NC(=O)c2ccc(Br)cc2)c1	i	10.8
Cc1ccccc1N1C(=O)CC(SCC(=O)Nc2ccccc2)C1=O (stereo unspecified)	i	3.2
OC(COc1ccccc1Cl)Cn1cnc2ccccc21 (stereo unspecified)	i	110.5*
O=C(C1CCCO1)N1CCN(C/C=C/c2ccccc2)CC1 (stereo unspecified)	i	-6.4
COC(=O)c1ccccc1NC(=O)NCc1ccc(C(=O)O)cc1	+	-3.6
COc1ccccc1NC(=O)N[C@H]1CC[C@H](CC(=O)N2CCC(Cc3ccccc3)CC2)O[C@H]1CO	i	/
O=C(OCc1cccc(C(=O)c2ccccc2)c1)c1ccc(-c2nnc(-c3ccccc3)o2)cc1	i	71.3*
O=S(=O)(N[C@@H]1CCCN(Cc2cccc(OCCO)c2)C1)c1cc(Cl)ccc1Cl	+	/
Cc1scc2c1N(C(=O)CN1CCN(C)CC1)c1ccccc1NC2=O	i	0.5
